Screening data deposited in PubChem by The Scripps Research Institute Molecular Screening Center.
Most compounds without a hit are left out; they make up all but 3.5% or so of the library.
FBW7 activator: FBW7 E3 ligase activators, primary screen, biochemical, AlphaScreen, human | 650,000 compounds, 0.13% hits | normalized activity (activation), % at 26.1 µM | AID 1259310, 2017 | AlphaScreen FBW7–phospho-cyclin E peptide binding, activator screen | F-box/WD repeat-containing protein 7 (Homo sapiens), Q969H0; in the data active means normalized activity above about 1.9%;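 further: purified mutant Fbw7 with reduced substrate affinity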
TEAD-YAP block: TEAD-YAP interaction inhibition, primary screen, TEAD-YAP interaction inhibitor project, luminescence, HEK-TIYL cells; TEAD-Gal4/YAP UAS-luciferase luminescence; inhibition, % at 9.12 µM; 640,000 compounds, 1.4% hits; AID 1259422, 2018; in the data active means inhibition above about 32%;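 further: 0% = median of test compound wells and 100% = reference inhibitor wells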
MITF inh: MITF inhibitors, primary screen, biochemical, AlphaScreen, human; AlphaScreen MITF homodimerization, bead proximity signal; inhibition, % at 2.6 µM; Microphthalmia-associated transcription factor (Homo sapiens), O75030; 650,000 compounds, 0.91% hits; in the data active means inhibition above about 50%;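 further: 0% = vehicle wells with protein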
Target sequence (O75030 whole entry, looked up): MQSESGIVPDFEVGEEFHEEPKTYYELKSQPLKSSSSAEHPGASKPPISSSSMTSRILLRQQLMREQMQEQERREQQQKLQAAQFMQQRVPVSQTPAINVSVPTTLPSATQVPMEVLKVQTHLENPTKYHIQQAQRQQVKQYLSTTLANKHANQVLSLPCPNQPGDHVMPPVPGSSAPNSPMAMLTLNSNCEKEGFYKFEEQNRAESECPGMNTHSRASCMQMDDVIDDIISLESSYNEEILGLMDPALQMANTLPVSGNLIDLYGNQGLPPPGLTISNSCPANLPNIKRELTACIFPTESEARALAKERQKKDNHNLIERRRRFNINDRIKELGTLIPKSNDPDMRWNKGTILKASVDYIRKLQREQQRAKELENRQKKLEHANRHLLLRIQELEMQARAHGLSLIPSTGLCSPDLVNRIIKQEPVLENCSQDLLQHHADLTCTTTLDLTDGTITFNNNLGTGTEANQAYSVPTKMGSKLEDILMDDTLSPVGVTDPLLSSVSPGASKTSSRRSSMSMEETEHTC
GPR151 activ: activators of human GPR151, primary screen, cell-based, PathHunter beta-arrestin, luminescence. activation, % at 11.2 µM. PathHunter beta-arrestin GPR151 cells. 650,000 compounds, 1% hits. G-protein coupled receptor 151 (Homo sapiens), Q8TDV0; in the data active means activation above about 4.9%;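 further: 0% = median of compound wells and 100% = cells with positive control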
GPR151 conf act: GPR151 activators, triplicate retest, confirmation, cell-based, PathHunter beta-arrestin, luminescence; 6,700 tested, under 10 active; shares compounds with GPR151 activ; activation, % at 11.2 µM; GPR151 PathHunter beta-arrestin cells, 90 min; % of EA-reagent control over plate median;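 active means mean percent activation across replicates above the confirmation screen cutoff of 4.91%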
GPR119 ag: GPR119 activators in beta-arrestin cells, counter-screen for GPR151 activator project, cell-based, PathHunter beta-arrestin, luminescence, triplicate | shares compounds with GPR151 activ | 90 min; 0 = compound-well median, 100 = enzyme-acceptor control | activation, % at 11.2 µM | 6,700 compounds, 0.3% hits;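 active means mean percent activation in the counterscreen above 29.09%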;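 further: counterscreen on off-target GPR119 to flag nonselective hits from the GPR151 activator screen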
* marks the source's active call; other numbers are inactive results; . = no result given.

SMILES	FBW7 activator	TEAD-YAP block	MITF inh	GPR151 activ	GPR151 conf act	GPR119 ag
COc1cc(/C=C2/C(=N)N3OC(C)=CC3=NC2=O)ccc1OC(=O)c1cccs1	0.1	7.2	6.1	2.2	.	.
CC(=O)NC(c1ccc(C(C)C)cc1)c1cc([N+](=O)[O-])c2cccnc2c1O (stereo not given)	-0.5	7.4	7.0	0.2	.	.
Nc1cc(-c2ccccc2)nc2ccccc12	-0.1	13.5	3.4	-0.8	.	.
O=C(O)c1cccc(NS(=O)(=O)c2ccc(O)c(C(=O)O)c2)c1	-0.2	-2.0	0.4	-0.6	.	.
CCN1CCN(Cc2ccc(OCc3ccccc3)c(OC)c2)CC1	0.0	-4.9	-1.0	-0.3	.	.
COc1cc(OC)cc(C(=O)NC2C3CC4CC(C3)CC2C4)c1 (stereo not given)	0.0	3.1	-1.0	11.9*	-0.4	-7.6
CC(C)CCNC(=O)CN(C(=O)Cn1nnc(-c2ccc(F)cc2)n1)c1ccccc1F	0.0	-5.5	8.4	-1.1	.	.
O=C(CCn1nc(-c2ccccc2)c2ccccc2c1=O)NCc1ccccc1	-0.1	-6.6	2.7	18.4*	0.7	-0.9
CCOc1ccc(NC2=CC(=O)C=CC2=O)cc1	-0.4	7.9	26.0	5.8*	0.3	-1.6
Cc1cc(=O)oc2cc(OC(=O)CCNC(=O)OCc3ccccc3)ccc12	0.0	10.5	1.4	-1.0	.	.
CCN1CCN(c2ncnc3sc(C(=O)Nc4ccc(F)cc4)c(C)c23)CC1	-0.1	-1.0	2.6	5.2*	-0.4	6.2
Cc1nc(SCC(=O)Nc2cc(C)on2)c2c(-c3cccs3)csc2n1	0.0	1.4	5.6	0.5	.	.
CSCCC(=O)Nc1nn2cnnc2s1	-0.1	-6.8	4.7	-5.8	.	.
O=[N+]([O-])c1ccc(N2CCN(c3ccccc3)CC2)c2ncccc12	-0.2	3.6	2.7	0.8	.	.
CCOC(=O)C1CCN(c2ccc(C=C3C(=O)N(C)C(=O)N(C)C3=O)cn2)CC1	-0.1	-5.0	-0.6	5.2*	-0.3	3.8
N=C1/C(=C\c2ccc(SCc3ccco3)o2)C(=O)N=C2SC(N3CCCC3)=NN12	0.0	1.4	17.7	-0.6	.	.
Cn1nnc2c(N3CCC4(CC3)OCCO4)nc(Cc3ccc(Cl)cc3Cl)nc21	0.1	7.6	2.2	6.8*	0.0	3.2
CCOC(=O)CSc1nc2cc(C(=O)NCc3ccccc3Cl)ccc2c(=O)n1CCc1ccccc1	0.0	1.1	-1.5	-0.4	.	.
COCC1CCCCN1Cc1c(C(=O)N2CCCN(C)CC2)nc2sccn12 (stereo not given)	0.1	6.5	2.6	15.4*	0.1	5.9
CCCCCOc1ccc(NC(=O)C(C)C)cc1	0.0	-67.8	-10.6	13.7*	-0.2	-1.9
O=C(COC(=O)c1ccc2ccccc2n1)c1ccc(Cl)c(Cl)c1	-0.2	-2.6	-8.7	5.6*	-0.5	-3.3
O=C(NCc1cccs1)C1(c2ccccc2)CC1	-0.1	2.1	5.3	8.6*	0.0	3.2
CC(C)OC(=O)/C(C#N)=C\c1cccs1	0.0	-5.1	-2.3	6.0*	-0.6	-8.8
Cn1c(=O)c2c(nc(Cl)n2Cc2ccc(Cl)cc2)n(C)c1=O	-0.2	-6.5	7.3	10.2*	0.3	2.5
CCOc1ccc(N2C(=O)NC(=O)/C(=C\c3ccc(OC)c(OC)c3)C2=O)cc1	0.2	11.6	7.3	-0.9	.	.
SMILES	FBW7 activator	TEAD-YAP block	MITF inh	GPR151 activ	GPR151 conf act	GPR119 ag
O=C(Nc1ccc2c(c1)OCCO2)Nc1nnc(N2CCCC2)s1	-0.2	-18.8	1.0	5.7*	0.3	-0.8
N#C/C(=C\c1ccc(-c2cc(Cl)ccc2Cl)o1)C(=O)Nc1cccc2ncccc12	.	.	-1.1	5.7*	0.1	7.6
Cc1ccnc(NC(=S)NC(=O)c2ccc(Cl)cc2)c1	0.1	-56.2	5.5	-1.3	.	.
COc1ccc(NC(=O)C2C3C=CC4(O3)C2C(=O)N(C(C)CCc2ccccc2)C4C(=O)NC2CCCC(C)C2C)cc1 (stereo not given)	-0.1	9.0	0.7	7.0*	-0.1	-3.1
CC(C)(C)c1ccc(OCCN2C(=O)C(=O)c3ccccc32)cc1	0.1	10.7	20.4	5.4*	0.3	10.1
Nc1cccc(-c2nc3cc(S(=O)(=O)c4ccc5oc(-c6cccc(N)c6)nc5c4)ccc3o2)c1	0.3	5.9	8.8	1.9	.	.
CC(C)(C)c1ccc(C(=O)N/N=C/c2ccc(O)cc2O)cc1	-0.1	8.6	-50.7	0.6	.	.
O=C(N/N=C/c1cc([N+](=O)[O-])ccc1O)C12CC3CC(CC(C3)C1)C2	0.0	4.1	0.3	5.1*	-0.2	6.9
N#C/C(=C\c1ccco1)C(=O)Nc1ccccc1C(=O)O	0.2	-49.7	-17.4	-6.1	.	.
O=C(Cn1cc(/C=C2\SC(=S)NC2=O)c2ccccc21)NCc1cccs1	0.3	5.6	7.3	6.8*	0.8	-3.3
CCc1cccc(C)c1NC(=S)NN	0.4	7.2	15.6	6.2*	-0.7	-9.6
COc1ccc(/C=C\C(=O)Nc2c3c(nn2-c2cccc(Cl)c2)CSC3)cc1OC	-0.1	-13.4	-9.2	-0.3	.	.
Cc1ccc(C2=NS(=O)(=O)N(C)C(C(=O)Nc3ccc(F)cc3F)=C2)cc1	-0.2	-0.8	-0.3	11.5*	1.4	-10.0
COc1cccc(-c2cc(C(=O)Nc3cc(C)nn3-c3ccccc3)no2)c1	-0.1	0.8	3.0	0.9	.	.
CCCCCOc1ccc(C(=O)Nc2c(C(N)=O)oc3ccccc23)cc1	0.0	1.3	6.2	4.9*	1.6	0.4
COc1ccc(CNC(=O)c2cc3c(=O)[nH]c4ccccc4c3n2C)c(OC)c1	0.5	-4.9	12.0	6.4*	-1.1	-10.6
CCC(=O)Nc1ccc(NC(=O)CSc2nnc(-c3ccncc3)n2C)cc1	0.1	-1.8	11.5	-0.9	.	.
COc1cccc(C2CC(c3cccs3)=NN2C(=O)CSc2nnc(CNC(=O)c3ccco3)n2-c2cccc(Cl)c2)c1OC (stereo not given)	0.0	17.1	10.7	1.9	.	.
COc1ccc2[nH]c3c(=O)n(CCCC(=O)Nc4ccccc4)c(=S)[nH]c3c2c1	-0.2	3.2	-1.3	7.7*	-0.7	-6.7
COc1ccc(OC)c(C2NC(=O)NC(C)=C2C(=O)OC(C)C)c1 (stereo not given)	0.4	-1.7	22.2	5.1*	0.3	11.7
CC(C)c1ccc(CN(C(=O)c2cc3ccccc3oc2=O)C2CCS(=O)(=O)C2)cc1 (stereo not given)	0.2	-12.9	4.4	5.6*	0.4	4.2
